The campaign covered roughly 16,000 compounds. About 5,800 (36%) were called active. Roughly 23% stayed inconclusive and do not appear here. This is one part of the list. Unmarked numbers belong to inactive results. Calls follow the shape of the dose curve; as a rule, active = well fitted curve in the direction sought with a large enough effect; inconclusive = small, poorly fitted or top-dose-only effect, or effect the other way; inactive = no such curve, though single readings can be large or run the other way.
% is scaled to controls: 0 for no effect and ±100 for the full control effect.

The target in the experiment is Cytochrome P450 2C19 (Homo sapiens) (UniProt P33261). Kind of experiment: Cytochrome panel assay with activity outcomes. Particulars: recombinant CYP, pro-luciferin dealkylation, luminescence, p450-cyp2c19; series mostly up to 57.1 µM.
Sequence of Cytochrome P450 2C19 (Homo sapiens) (P33261 whole entry, looked up): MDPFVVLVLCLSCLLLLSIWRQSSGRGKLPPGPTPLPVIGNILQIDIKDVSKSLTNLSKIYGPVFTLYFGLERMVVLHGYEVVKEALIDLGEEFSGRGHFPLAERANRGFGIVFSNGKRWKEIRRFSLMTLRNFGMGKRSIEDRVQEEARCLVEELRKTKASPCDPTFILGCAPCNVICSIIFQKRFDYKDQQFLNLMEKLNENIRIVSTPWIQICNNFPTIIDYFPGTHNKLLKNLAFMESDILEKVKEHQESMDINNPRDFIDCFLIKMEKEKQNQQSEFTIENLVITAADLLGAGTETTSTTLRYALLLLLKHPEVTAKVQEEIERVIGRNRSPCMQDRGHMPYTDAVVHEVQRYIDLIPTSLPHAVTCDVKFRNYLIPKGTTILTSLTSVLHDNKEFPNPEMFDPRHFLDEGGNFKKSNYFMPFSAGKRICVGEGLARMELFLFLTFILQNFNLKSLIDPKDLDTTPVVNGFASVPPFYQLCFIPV
Consider `CC(=O)OC[C@@H]1O[C@H](CCO/N=C(\C)CCN2CCCc3nc(C)c(C)cc32)C=C[C@@H]1OC(C)=O`, for which the activity, negative = inhibition is 38.8% [at 11.4 µM].

The term AC50 denotes the concentration giving half of the maximal activity seen. On to `COc1ccc(-c2csc(-n3ncc(-c4cccs4)c3N)n2)cc1`, for which the AC50 result was “inactive”.

As to `COc1cc(C)cc2c(-c3c(O)cc(O)c4c3C[C@H](C)N[C@@H]4C)cc(-c3cc(-c4c(O)cc(O)c5c4C[C@H](C)N[C@@H]5C)c4cc(C)cc(OC)c4c3O)c(O)c12`, the activity, negative = inhibition was -31.6% [at 11.4 µM].

Consider `COc1ccc(-c2noc(C3CCCN(C(=O)c4ccccc4OC)C3)n2)cc1OC` (stereo unspecified), for which the AC50 was 11.2 µM (active).

On to `Cc1cc(Cl)ccc1OCC(=O)NCc1ccncc1`, for which the AC50 was 1.26 µM (active).

Consider `CCN1CCN(C(=O)N[C@H](C(=O)N[C@@H]2C(=O)N3[C@@H]2SC(C)(C)[C@@H]3C(=O)O)c2ccccc2)C(=O)C1=O`, for which the activity, negative = inhibition was 34.8% [at 25.6 µM].

Turning to `CN(CCO)c1cc(Sc2nc3ccccc3s2)c2nonc2c1[N+](=O)[O-]`, the AC50 is 11.2 µM (active).

As for `COc1ccc(OCCn2c(C)c(/C=N/n3cnnc3)c3ccccc32)cc1`, the AC50 is 0.355 µM (active).

Consider `NCCNc1ncnc2ccc(Cl)cc12`, for which the activity, negative = inhibition is -2.27% [at 11.4 µM].

In the case of `Cc1cccc(NC(=S)c2nc3ccccc3s2)c1`, the AC50 was 5.62 µM (active).

Take `COCCn1c(=O)c(-c2cccc(Cl)c2)nc2cncnc21`: the AC50 entry is “inactive”.

In the case of `O=C(CSc1c[nH]c2ccccc12)N1CCOCC1`, the AC50 was 1.58 µM (active).

As for `Cn1cccc1C(=O)N1CCC2(CC1)CN(c1ccccn1)C2`, the AC50 entry is “inactive”.

As for `N#Cc1cccc(-c2ccc3ncnc(NCc4ccccc4)c3c2)c1`, the AC50 entry was “inactive”.

As to `CC(=O)NC(Cc1ccc(F)cc1)C(=O)O` (stereo unspecified), the AC50 entry is “inactive”.

Take `CC(C)Cn1cnc2c(SCc3ccc(Cl)cc3Cl)nc(N)nc21`: the half-maximal activity concentration (AC50) is 2 µM (active).

As for `COc1ccc(CCC(C)NC2C3CC4CC(C3)CC2C4)cc1` (stereo unspecified), the AC50 is 25.1 µM (active).

Consider `O=C(OCc1nc2ccccc2s1)c1ccc(Br)s1`, for which the AC50 was 0.447 µM (active).

Turning to `O=C(CSc1nccn1-c1ccccc1)c1ccc(Cl)cc1`, the AC50 was 0.447 µM (active).

On to `CC(=O)N1CCC2(CC1)CN(c1ccncc1)C2`, for which the AC50 result is “inactive”.

For `Cn1cccc1C(=O)N1CCC2(CCCN(Cc3ccccc3)C2)CC1`, the AC50 result is “inactive”.

With `CS(=O)(=O)Nc1ccc([N+](=O)[O-])cc1OC1CCCCC1`, the AC50 was 0.0794 µM (active).

Turning to `COc1ccc(/C=C(/C#N)C(=O)NC2CCCCC2)cc1Br`, the AC50 entry was “inactive”.

Turning to `CCOc1ccc(NCc2nnc(SCc3ccccc3Cl)n2-c2ccccc2)cc1`, the AC50 was 2 µM (active).

For the molecule `Cc1c(C(=O)O)nc(/C=C\C(=O)O)[nH]c1=O`, the activity, negative = inhibition is 18.2% [at 11.4 µM].

For the molecule `COCCNC(=O)COc1ccc(OCCNC[C@@H](O)COc2ccccc2)cc1`, the AC50 entry is “inactive”.

As for `O=S(=O)(Nc1ccc2oc(-c3ccccc3)nc2c1)c1ccccc1`, the AC50 is 0.631 µM (active).

As to `Cc1cc(NC(=O)c2ccco2)ccc1-n1cnnn1`, the AC50 is 17.8 µM (active).

For the molecule `CC1(C)O[C@H]2[C@@H](c3[nH]nc4c(=O)[nH]c(=O)[nH]c34)OC[C@H]2O1`, the activity, negative = inhibition was 9.71% [at 11.4 µM].

Consider `Cc1sc(NC(=O)c2ccco2)c(C(c2ccncc2)N2CCOCC2)c1C` (stereo unspecified), for which the AC50 is 10 µM (active).

For the molecule `Cc1cc(OC(=O)c2cc(F)c(F)cc2Cl)nc(C)n1`, the AC50 entry was “inactive”.

Turning to `COc1ccc2c(c1)C(=O)N(CCc1ccc(S(=O)(=O)NC(=O)NC3CCCCC3)cc1)C(=O)C2(C)C`, the AC50 result is “inactive”.

`Cn1c(=O)c(-c2cccs2)nc2cnc(N3CCNCC3)nc21`: the AC50 entry was “inactive”.

With `Cc1cccc(CN2CCN(CC(=O)O)C2=O)c1`, the AC50 result was “inactive”.

Regarding `Cn1c(=S)c2[nH]c(SCCN3C(=O)c4ccccc4C3=O)nc2n(C)c1=O`, the activity, negative = inhibition is 17.2% [at 11.4 µM].

Turning to `C(=C\c1nnc(-c2cccs2)o1)/c1ccccc1`, the AC50 is 22.4 µM (active).

Take `C[N+](C)(C)CCCCCC[N+](C)(C)C`: the AC50 result was “inactive”.

Regarding `c1csc(CNc2nc(-c3ccc4c(c3)OCO4)nc3ccccc23)c1`, the AC50 was 3.16 µM (active).

On to `CCOC(=O)C1CCCN(C(=O)/C=C/c2cccc([N+](=O)[O-])c2)C1` (stereo unspecified), for which the AC50 was 14.1 µM (active).

Take `COc1ccc2c(c1)CCC1[C@@H]2CCC2(C)[C@@H](NCCCCCCN3C(=O)C=CC3=O)CC[C@@H]12` (stereo partly specified): the AC50 entry was “inactive”.

With `Cc1cccc(NC(=O)CC2Nc3cccc4cccc(c34)NC2=O)c1` (stereo unspecified), the AC50 was 2.24 µM (active).

For `CC(C)Oc1ccc2c(=O)c3cc(C(=O)O)ccc3oc2c1`, the AC50 result is “inactive”.

As for `Cc1c(OCC(F)(F)F)ccnc1CSc1nc2ccccc2[nH]1`, the AC50 was 1.58 µM (active).

As to `O=C(c1cc(-c2ccc(Cl)cc2Cl)on1)N1CCN(C(=O)c2ccco2)CC1`, the AC50 is 3.16 µM (active).

Consider `COc1cccc(Nc2ncc3ncc(=O)n(C4CC4)c3n2)c1`, for which the AC50 entry is “inactive”.

As to `NCCS`, the AC50 entry is “inactive”.

On to `O=C(c1ccco1)N1CCN(c2cc(=O)n(C3CCCCC3)c(=O)[nH]2)CC1`, for which the AC50 result is “inactive”.

As to `CCCS(=O)(=O)N1CCCC(C(=O)NCCN2CCOCC2)C1` (stereo unspecified), the AC50 result was “inactive”.

For the molecule `O=C(CCS(=O)(=O)c1cccc2nsnc12)NC1CCCCC1`, the AC50 was 11.2 µM (active).

In the case of `CCNc1ncc2nc(-c3cc(F)cc(F)c3)c(=O)n(-c3ccc(OC)cc3)c2n1`, the AC50 entry is “inactive”.

Take `COc1ccc(NC(=O)C2(c3ccc(NC(=O)c4ccc(OC(C)=O)cc4)cc3)CCCC2)cc1`: the AC50 entry is “inactive”.

For the molecule `COc1cccc(-c2ccc3ncnc(N(C)Cc4ccco4)c3c2)c1`, the AC50 was 2 µM (active).

As to `NC(N)=N[C@H](CCC(=O)O)C(=O)O`, the AC50 entry was “inactive”.

As to `COc1cccc2c1C(=N)c1c(O)c3c(c(O)c1C2=O)C[C@](O)(C(C)=O)C[C@@H]3O[C@H]1C[C@H](N)[C@@H](O)[C@H](C)O1`, the activity, negative = inhibition is -44.3% [at 11.4 µM].

For `COC(=O)c1c(C)[nH]c(C)c1C(=O)c1ccccc1Cc1ccccc1`, the AC50 result is “inactive”.

Take `O=C(N/N=C/c1ccc(Cl)cc1)Nc1ccccc1`: the AC50 is 11.2 µM (active).

On to `CCCCN1CCC(n2c(=O)[nH]c3ccccc32)CC1`, for which the AC50 result is “inactive”.

As to `CCOc1ccc(C(F)(F)F)cc1NC(C)=O`, the AC50 was 28.2 µM (active).

As to `CC(=O)C1=NOC(CNC(=O)c2c(-c3ccccc3Cl)noc2C)C1` (stereo unspecified), the AC50 was 11.2 µM (active).

Consider `Clc1ncccc1-c1nc2ccccc2n1Cc1ccccc1`, for which the AC50 is 28.2 µM (active).

Take `COc1ccccc1CNc1ncnc2ccc(-c3cccc(C#N)c3)cc12`: the AC50 was 5.01 µM (active).

Take `COCCNc1nc(-c2ccccc2CN(C)C)nc2ccccc12`: the AC50 result was “inactive”.

Take `COc1ccc(CNc2ncncc2-c2ccccc2C(F)(F)F)c(OC)c1`: the AC50 is 1.58 µM (active).

For the molecule `O=C(Nc1cccn(Cc2c(Cl)cccc2Cl)c1=O)c1ccc(Cl)cc1Cl`, the AC50 is 0.794 µM (active).

For the molecule `COc1ccc(-c2csc3c2[N+]2=CCC=C2C3=O)cc1`, the AC50 was 3.98 µM (active).

`CNc1ncnc2c1ncn2[C@H]1C[C@@H](OP(=O)(O)O)[C@H](COP(=O)(O)O)O1`: the AC50 result was “inactive”.

Regarding `COc1ccccc1N1CCN(CCCCN2C(=O)c3ccccc3C2=O)CC1`, the AC50 entry is “inactive”.

In the case of `Cc1cc(SCC(=O)c2cccs2)nc2c(C)cccc12`, the AC50 was 3.16 µM (active).

Take `CCOC(=O)c1cnc(-c2ccccc2)nc1Oc1ccccc1`: the AC50 is 14.1 µM (active).

As for `Cc1ccc(S(=O)(=O)N[C@H](C(=O)N2CCC(C(=O)NCC(=O)O)CC2)C(C)C)cc1`, the AC50 entry was “inactive”.

For `CCC#CCOCC(=O)Nc1ccccc1`, the AC50 entry is “inactive”.

Take `Cn1c(=O)n2n(c1=O)[C@H]1[C@H](O)[C@H]3O[C@@H]3/C(=N/OCc3ccccc3)[C@@H]1CC2`: the activity, negative = inhibition is 50.3% [at 11.4 µM].

In the case of `COc1ccc(C[C@@](C)(N)C(=O)O)cc1OC`, the AC50 result is “inactive”.

Consider `N[C@@H](CCCP(=O)(O)O)C(=O)O`, for which the AC50 result was “inactive”.

With `CCn1nc2cc(C(=O)NCC34CC5CC(CC(C5)C3)C4)ccc2c1OC`, the AC50 was 22.4 µM (active).

`CN1CCN(c2nc3cc(C(F)(F)F)ccc3n3cccc23)CC1`: the AC50 is 12.6 µM (active).

As for `CCN(CC)CC[n+]1ccc2c(C)c3[nH]c4ccccc4c3c(C)c2c1`, the activity, negative = inhibition is 2.93% [at 11.4 µM].

With `O=C(O)CS(=O)c1ccc2c3c(cccc13)C(=O)c1ccccc1-2` (stereo unspecified), the activity, negative = inhibition was -37% [at 11.4 µM].

In the case of `COc1ccc2nc(NCN3C(=O)c4ccccc4C3=O)sc2c1`, the AC50 was 2.51 µM (active).

In the case of `CCOC(=O)CCN1C(=O)[C@H]2[C@@H]3[C@H](O)[C@H](O)CC(=O)[C@H]3CC[C@H]2C1=O`, the activity, negative = inhibition is -31.9% [at 11.4 µM].

In the case of `COc1ccc(CCNC(=O)COC(=O)c2cnc(C)cn2)cc1`, the AC50 entry was “inactive”.

In the case of `COc1cc2c(C(=O)N3CCN(C)CC3)c(C)n(-c3ccccc3)c2cc1Br`, the AC50 was 28.2 µM (active).

Regarding `CCOC(=O)C1=C(C)NC(C)=C(C(=O)OC)[C@@H]1c1cccc([N+](=O)[O-])c1`, the AC50 is 0.126 µM (active).

`Nc1ccc(-c2ccc(Nc3cc(S(=O)(=O)O)c(N)c4c3C(=O)c3ccccc3C4=O)cc2)c(S(=O)(=O)O)c1`: the activity, negative = inhibition was -36% [at 11.4 µM].

In the case of `Cc1ccccc1NC(=O)CSc1nc(N2CCCCC2)nc(N2CCCCC2)n1`, the concentration at half-maximal activity (AC50) is 0.355 µM (active).

`COc1ccccc1-c1ccc2ncnc(NCc3ccccc3)c2c1`: the AC50 was 3.98 µM (active).

For `CS(=O)(=O)N1CC(C(=O)NC2CC2)Oc2ccc(Cl)cc21` (stereo unspecified), the AC50 is 7.08 µM (active).

For the molecule `Cc1cc(C(C)(C)C)c(OCCCN2CCOCC2)c(C(C)(C)C)c1`, the activity, negative = inhibition is -2.67% [at 11.4 µM].

Regarding `CCc1nc(SCC(=O)NNC(=O)C2CCCCC2)c2ccccc2n1`, the AC50 result was “inactive”.

As to `Cc1ccc(C)n1CCN1CCN(CC(=O)Nc2cc(C(F)(F)F)ccc2Cl)CC1`, the AC50 was 10 µM (active).

`COCC(=O)N1CCC2(CCCN(C(=O)Nc3cccc(C#N)c3)C2)CC1`: the AC50 entry was “inactive”.

With `c1ccc(Nc2ncnc3ccc(-c4cccnc4)cc23)cc1`, the AC50 result is “inactive”.

In the case of `OC(COCC1COc2ccccc2O1)CN1CCc2ccccc2C1` (stereo unspecified), the half-maximal activity concentration (AC50) was 5.01 µM (active).

With `Cc1ccc(-c2noc(-c3cc4ccccc4oc3=O)n2)cc1`, the AC50 entry is “inactive”.

For the molecule `COc1cccc(Cn2c(=O)c(-c3cn(C)c4ccccc34)nc3cnc(N4CCOCC4)nc32)c1`, the AC50 entry is “inactive”.

As for `COc1cc(Br)cc2cc(C(=O)NCC3CCCO3)c(=O)oc12` (stereo unspecified), the AC50 is 0.398 µM (active).

(Values after PubChem BioAssay AID1851 (National Center for Advancing Translational Sciences (NCATS), 2009).)
